High-throughput results deposited in PubChem BioAssay by National Center for Advancing Translational Sciences (NCATS).
Pf Dd2 inh: Plasmodium falciparum Dd2 growth inhibition; P. falciparum Dd2 growth, SYBR Green, 72 h; Potency, µM (doses to about 28.9 µM), most hits filed as inhibitors; 4.3% of 120,000 active; AID 1347417; active means well fitted inhibition curve with a large enough effect; further: nearly all actives have a fitted effect of over 65% in size
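Infected erythrocytes (Dd2, 0.3% parasitemia, 2.5% hematocrit final) are added to compound in RPMI-1640/Albumax II medium, grown 72 h at 37C in low oxygen, then lysed with saponin/Triton-X containing SYBR Green and read by fluorescence.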
Of the large screens only hits and unclear results are named; the others gave an inactive call; ! = not active in a repeat. Many of the other results were omitted from the sample, so hits are more common in it than they were.

CC(C)NC(=O)c1cc(-c2cccc(C(F)(F)F)c2)c2nncn2n1	none
Cc1c(-c2ccccc2)c(=O)oc2c(CN3CCN(C)CC3)c(O)ccc12	Pf Dd2 inh 3.98µM
CC(=O)N1CCN(C(=O)C[C@@H]2C[C@@H](C(C)C)[C@H](CC#N)C=C2C)CC1	none
COCC1CN(S(=O)(=O)c2c(C)noc2C)CC12CCNCC2 (stereo not given)	none
CCOc1ccccc1CNc1ccc2cc(S(=O)(=O)N3CCC(C)CC3)ccc2n1	none
CC1(C(=O)NCC2CC2)CCc2cnc(NCc3ccccc3)nc21 (stereo not given)	none
CCc1ccc(CN2CCOC(Cc3ccc(OC)cc3)C2)o1 (stereo not given)	none
C=CCN1CCN(C(=O)C2N(C(C)C)C(=O)C23CCCCC3)CC1 (stereo not given)	none
COc1cc(/C=C(\C#N)c2nc3ccccc3[nH]2)ccc1OCc1ccc(F)cc1	Pf Dd2 inh 1µM
Cc1ccc(-c2ccc(=O)n(C(C)C(=O)Nc3ccccc3Cl)n2)cc1C (stereo not given)	none
CCC(O)c1nc2ccccc2n1Cc1cc(C)ccc1C (stereo not given)	Pf Dd2 inh 11µM
O=C(CN1CC2CC(C1)[C@H]1CCCC(=O)N1C2)NC1CCCCCC1 (stereo not given in full)	none
COc1ccc(CCC(=O)N2CCC(Cc3nc(-c4ccc(F)cc4)no3)CC2)cc1	none
CC1CCc2c(sc(NC(=O)C3c4ccccc4Oc4ccccc43)c2C(=O)OC(C)C)C1 (stereo not given)	none
O=c1[nH]c(C2CCCN(Cc3ccc(C(F)(F)F)cc3)C2)nn1-c1ccccc1 (stereo not given)	none
COc1ccc(C(=O)N2CCC3(CN[S+](=O)([O-])c4cccnc4O3)C2)cc1 (stereo not given)	none
CN1CCCCCCN(Cc2ccc3[nH]ccc3c2)[C@H]2CCC[C@H]2C1=O	Pf Dd2 inh 2µM
Cc1ccc(NC(=O)Cn2cc(C(=O)C3CC3)c3ccccc32)cc1C	none
O=C(NCC1(COc2cccnc2)C[C@@H](O)[C@@H](O)C1)C1CC1 (stereo not given in full)	Pf Dd2 inh 7.9µM
Cc1cccc(O[C@H]2COCCN(c3nc4ccccc4o3)C2)n1	none
CCOc1ccc(CC(=O)NCCc2csc(-c3ccc(C)cc3)n2)cc1	Pf Dd2 inh 10µM
COc1ccc(-c2nc(C)nc3c2CCN(Cc2cccn2C)CC3)cc1	none
O=C1N[C@@H]2CCN(C(=O)C3CCCCC3)[C@@H]2C(=O)N1c1ccc(Oc2ccccc2)cc1	none
COc1ccc(C2C=C(c3ccc(Cl)cc3)Nc3nc(-c4ccc(Cl)cc4)nn32)cc1 (stereo not given)	Pf Dd2 inh 0.1µM
CCOc1ccc(C2c3c(-c4ccccc4O)n[nH]c3C(=O)N2Cc2cccnc2)cc1OC (stereo not given)	none
CCN(C(=O)C1CCC(CNS(=O)(=O)c2cccc3nsnc23)CC1)c1ccc(C)c(C)c1 (stereo not given)	Pf Dd2 inh 4.5µM
COc1ccc(-c2ccc(NS(=O)(=O)c3ccccc3)cc2)nn1	none
COc1ccc(NC(=O)C2CN(S(C)(=O)=O)CC23CCCCC3)c(OC)c1 (stereo not given)	none
Cc1cc(C)cc(-n2c(SCC(=O)Nc3ccc4c(c3)OCCO4)nc3c([nH]c4ccccc43)c2=O)c1	none
CCN(C(=O)CCc1nc(-c2ccc(C)cc2)no1)c1cc(C)ccc1C	none
Cc1ccccc1C(=O)NC1CCN(c2cc(-c3ccc(Cl)cc3)[nH]n2)C1 (stereo not given)	none
COc1cc(C(=O)N2CCCN(c3cc(-c4ccc(C)c(C)c4)[nH]n3)CC2)cc(OC)c1OC	none
CC1=C[C@@H](CNC(=O)C2CCCCC2)[C@H](C(C)C)C[C@H]1CC(=O)N1CCN(c2ccccn2)CC1	Pf Dd2 inh 10µM
CCN(C(=O)CSc1nc(-c2ccc(C(C)C)cc2)no1)c1cccc(C)c1	Pf Dd2 inh 0.89µM
COc1ccc(-c2nnc(SCC(=O)N3CCCCC3)o2)cc1	none
CCCN1CCC2(Cc3ccccc3CN(C(C)=O)C2)C1 (stereo not given)	none
CCOc1ccc(NC(=O)Cn2cc(C(=O)C3CC3)c3ccccc32)cc1	none
O=C(CCn1ccn2nc3c(c2c1=O)CCCC3)NCc1ccco1	none
COc1ccc(-c2ccc3c(c2)C(=O)N2CCN(C(=O)c4ccccc4)C[C@@H]2C(=O)N3)cc1	Pf Dd2 inh 5µM
CS(=O)(=O)N1CCC(N2C(=O)C3(CCCCC3)C2c2ccncc2)CC1 (stereo not given)	none
Cc1cccc(CN2CCCCCCN(C)C(=O)[C@@H]3CCC[C@@H]32)c1	Pf Dd2 inh 2.51µM
CC(C)(C)CC(=O)N1CCC(N2CCCC(C(=O)NCc3ccccc3)C2)CC1 (stereo not given)	none
CN(C)C(=O)c1nc(-c2cccc(C(F)(F)F)c2)c2cnccn12	none
Cc1cn2nnc(C(=O)NCc3ccco3)c2c(=O)[nH]1	none
CCOc1ccc(CNC(=O)c2oc3c(c2C)-c2nn(Cc4cccc(Cl)c4)cc2CC3)cc1	Pf Dd2 inh 11µM
CCOc1ccccc1NS(=O)(=O)c1c(-c2ccc(C)cc2)csc1C(=O)OC	Pf Dd2 inh 10µM
Cn1c(=O)c2c(-c3cccc(Br)c3)n(CCO)cc2n(C)c1=O	none
COc1ccc(CN2C(=O)COC[C@@H]2[C@H](O)c2ccc(NC(C)=O)cc2)cc1	none
CO[C@H]1[C@H](NC(=O)C2CCN(C(C)=O)CC2)c2ccccc2C12CCNCC2	none
CCC(=O)N1CCc2cc(Br)cc(S(=O)(=O)N3CCCC(C(=O)NCc4ccc(OC)cc4)C3)c21 (stereo not given)	none
C[S+](=O)([O-])N1CC2(Cc3ccccc31)CN(C(=O)C1CCCC1)C2	none
O=C(c1ccccc1)N1CCn2c(nnc2-c2cccnc2)C1	none
COc1ccc(-c2cc(C[C@H]3CNCC[C@H]3CC(=O)N3CCN(C)CC3)no2)cc1	none
Cc1ccc(CNC(=O)Cn2c3ncccc3c(=O)n2-c2ccccc2)cc1	none
Cc1cnc(CC2CCN(C(=O)c3ccco3)CC2)n1CC1CC1	none
O=C(NC1CCCCC1)[C@@H]1C[C@@H](O)CN1C1CCN(C(=O)c2nccc3ccccc23)CC1	none
COc1ccc(CNC(=O)c2ccc(NC(=O)N3CCCCc4ccccc43)cc2)cc1	none
CC1(C(=O)O)CCN(C(=O)c2ccc(F)cc2)CC1	none
Cc1ccc(-c2noc([C@@H]3CCCN3C(=O)Cc3ccccc3)n2)cc1	none
Cc1noc([C@@H]2CN(C(=O)c3cscn3)C[C@H]2C(N)=O)n1	none
O=C1CCN(S(=O)(=O)c2ccccc2)CCCN(Cc2ccc3[nH]ccc3c2)CCN1	Pf Dd2 inh 11µM
O=C(C1CCC1)N1CC(Oc2ccccc2-c2nc(-c3cnccn3)no2)C1	Pf Dd2 inh 10µM
COC[C@H]1CCCN1C(=O)C[C@@H]1O[C@H](CNS(=O)(=O)c2ccc(Cl)cc2)[C@@H](O)[C@H]1O	none
CC(C)C(=O)N1CCC2(CC1)N(c1ccccc1)C(=O)CS2(=O)=O	none
COc1ccc(C2NC(=O)NC(C)=C2C(=O)Nc2ccccc2)cc1OC (stereo not given)	none
CCOc1ccccc1CN1CC(CO)C2(CCNCC2)C1 (stereo not given)	none
COCCNC(=O)CCC1CCN(C(=O)c2ccccc2Cl)CC1	none
O=C(Nc1cccc(F)c1)C1=NO[C@@H]2CN(c3ccccn3)C[C@H]12	none
CN(CC1CCN(CCc2cccc(F)c2)CC1)C(=O)[C@@H](N)Cc1cnc[nH]1	none
O=C(NCCc1noc(-c2ccncc2)n1)NC1CCCCC1	none
